Data on one sequence can be found in publication PMC7862700, “An all-to-all approach to the identification of sequence-specific readers for epigenetic DNA modifications on cytosine”.

Common to all, as to assay: DAPPL (digital affinity profiling via proximity ligation, sequencing); 10 mM Tris-HCl pH 7.5, 50 mM NaCl, 1 mM DTT, 4% glycerol, room temperature, 30 min; GST-TFs on glutathione beads, 16-mer random dsDNA library, 0.1% formaldehyde crosslink after washing; high values mean tight binding
For assay [1], the target named is T1, FLI1 (Homo sapiens, UniProt Q01543 1-452).
T1 sequence: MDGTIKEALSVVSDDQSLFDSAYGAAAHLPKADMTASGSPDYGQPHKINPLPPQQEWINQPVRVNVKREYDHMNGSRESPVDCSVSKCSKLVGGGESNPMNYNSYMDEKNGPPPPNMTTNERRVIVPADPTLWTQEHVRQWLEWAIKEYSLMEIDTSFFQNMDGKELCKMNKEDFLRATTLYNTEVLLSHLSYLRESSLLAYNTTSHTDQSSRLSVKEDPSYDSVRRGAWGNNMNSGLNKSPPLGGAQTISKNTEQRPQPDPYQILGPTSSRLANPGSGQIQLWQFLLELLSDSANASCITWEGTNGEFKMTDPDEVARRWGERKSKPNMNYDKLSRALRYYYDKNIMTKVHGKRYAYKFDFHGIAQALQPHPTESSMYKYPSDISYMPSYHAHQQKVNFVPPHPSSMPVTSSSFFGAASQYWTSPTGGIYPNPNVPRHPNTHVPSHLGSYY
The note with it: protein: recombinant; tags: N-terminal GST; dsDNA, one strand shown. A digest of the protocol: (§1)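 Pools were built from human transcription factors expressed in yeast as GST fusions, captured on glutathione beads and DNA-barcoded, along with a tag-only sample. Incubation with 200 nmole of a 16-mer random double-stranded DNA library lasted 30 min at room temperature in Tris/NaCl/DTT/glycerol buffer, and was followed by washing, 0.1% formaldehyde crosslinking, proximity ligation, PCR amplification and Illumina NextSeq500 sequencing. Binding signal is the quotient of each hexamer's read frequency for a factor and its frequency for the tag-only sample.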

For assay [2], the target named is T2, ELK1 (Homo sapiens, UniProt P19419 1-428).
T2 sequence: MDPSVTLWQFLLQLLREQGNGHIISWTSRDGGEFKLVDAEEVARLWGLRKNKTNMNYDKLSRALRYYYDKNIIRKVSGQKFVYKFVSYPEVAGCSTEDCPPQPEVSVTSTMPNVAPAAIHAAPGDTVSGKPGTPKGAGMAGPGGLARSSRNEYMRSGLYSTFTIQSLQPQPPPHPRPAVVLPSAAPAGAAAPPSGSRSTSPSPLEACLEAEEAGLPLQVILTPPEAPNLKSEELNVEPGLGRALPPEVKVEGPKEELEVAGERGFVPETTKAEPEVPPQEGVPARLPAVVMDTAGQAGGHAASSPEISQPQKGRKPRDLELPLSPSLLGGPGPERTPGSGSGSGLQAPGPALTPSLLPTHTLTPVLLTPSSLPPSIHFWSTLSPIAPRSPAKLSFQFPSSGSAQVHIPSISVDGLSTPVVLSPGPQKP
To be noted: protein: recombinant; tags: N-terminal GST; dsDNA, one strand shown. An outline of the steps:
as §1

The target of assay [3] is T3, GABPA (Homo sapiens, UniProt Q06546 1-454).
T3 sequence: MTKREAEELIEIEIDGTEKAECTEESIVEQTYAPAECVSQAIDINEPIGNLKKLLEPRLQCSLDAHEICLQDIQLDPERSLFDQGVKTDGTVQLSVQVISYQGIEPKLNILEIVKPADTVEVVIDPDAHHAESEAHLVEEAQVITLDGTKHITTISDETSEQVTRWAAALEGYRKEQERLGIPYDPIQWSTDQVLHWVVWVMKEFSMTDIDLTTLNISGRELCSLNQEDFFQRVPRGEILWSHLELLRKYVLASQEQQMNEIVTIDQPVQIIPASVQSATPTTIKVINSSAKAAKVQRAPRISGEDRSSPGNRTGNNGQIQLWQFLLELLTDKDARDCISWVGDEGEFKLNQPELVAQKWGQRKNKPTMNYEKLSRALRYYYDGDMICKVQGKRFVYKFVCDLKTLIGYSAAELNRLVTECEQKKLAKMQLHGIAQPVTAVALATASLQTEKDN
The note with it: protein: recombinant; tags: N-terminal GST; dsDNA, one strand shown. An outline of the steps: as §1

Assay [4] has as its target T4, ERG (Homo sapiens, UniProt P11308 1-479).
T4 sequence: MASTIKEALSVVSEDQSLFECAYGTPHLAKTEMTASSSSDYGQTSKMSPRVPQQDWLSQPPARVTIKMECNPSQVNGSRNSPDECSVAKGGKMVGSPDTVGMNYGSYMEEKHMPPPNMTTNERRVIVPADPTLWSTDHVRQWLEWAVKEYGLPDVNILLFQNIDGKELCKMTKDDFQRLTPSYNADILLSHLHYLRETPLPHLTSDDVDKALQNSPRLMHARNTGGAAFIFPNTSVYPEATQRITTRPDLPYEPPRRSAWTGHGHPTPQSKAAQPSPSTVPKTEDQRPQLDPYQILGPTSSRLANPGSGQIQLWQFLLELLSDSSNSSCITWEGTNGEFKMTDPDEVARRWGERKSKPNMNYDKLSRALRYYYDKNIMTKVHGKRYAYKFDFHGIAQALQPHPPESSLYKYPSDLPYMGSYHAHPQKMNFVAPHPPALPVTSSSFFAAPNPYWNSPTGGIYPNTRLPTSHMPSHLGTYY
To be noted: protein: recombinant; tags: N-terminal GST; dsDNA, one strand shown. An outline of the steps: as §1

Assay [5] addresses ELF1 (Homo sapiens, UniProt P32519 1-619). The note with it: protein: recombinant; tags: N-terminal GST; dsDNA, one strand shown. A digest of the protocol: as §1
For assay [6], the target named is T5, EHF (Homo sapiens, UniProt Q9NZC4 1-300).
T5 sequence: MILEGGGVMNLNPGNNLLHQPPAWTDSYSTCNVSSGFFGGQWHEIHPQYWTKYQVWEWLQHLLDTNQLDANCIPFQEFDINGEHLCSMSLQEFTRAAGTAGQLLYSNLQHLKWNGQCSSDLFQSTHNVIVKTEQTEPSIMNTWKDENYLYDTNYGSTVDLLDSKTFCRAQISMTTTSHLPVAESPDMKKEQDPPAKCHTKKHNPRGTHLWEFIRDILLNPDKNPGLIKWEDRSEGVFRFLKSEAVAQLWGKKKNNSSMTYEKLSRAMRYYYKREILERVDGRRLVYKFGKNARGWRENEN
To be noted: protein: recombinant; tags: N-terminal GST; dsDNA, one strand shown. An outline of the steps:
as §1

The target of assay [7] is SPI1 (Homo sapiens, UniProt P17947 1-270). To be noted: protein: recombinant; tags: N-terminal GST; dsDNA, one strand shown. An outline of the steps:
as §1

The target of assay [8] is SPIB (Homo sapiens, UniProt Q01892 1-262). The note with it: protein: recombinant; tags: N-terminal GST; dsDNA, one strand shown. A digest of the protocol:
as §1

The target in assay [9] is T6, ELK3 (Homo sapiens, UniProt P41970 1-407).
T6 sequence: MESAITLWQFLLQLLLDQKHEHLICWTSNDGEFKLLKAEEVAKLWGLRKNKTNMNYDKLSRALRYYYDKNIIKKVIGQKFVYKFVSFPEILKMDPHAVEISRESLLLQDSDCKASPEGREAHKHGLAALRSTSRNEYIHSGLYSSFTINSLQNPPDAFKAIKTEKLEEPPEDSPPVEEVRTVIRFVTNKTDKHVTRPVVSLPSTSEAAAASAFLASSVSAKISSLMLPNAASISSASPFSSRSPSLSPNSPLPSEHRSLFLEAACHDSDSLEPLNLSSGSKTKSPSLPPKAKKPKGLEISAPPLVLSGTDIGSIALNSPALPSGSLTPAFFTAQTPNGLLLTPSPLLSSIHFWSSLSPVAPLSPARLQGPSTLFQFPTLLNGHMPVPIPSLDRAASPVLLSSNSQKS
To be noted: protein: recombinant; tags: N-terminal GST; dsDNA, one strand shown. An outline of the steps: as §1

Assay [10] concerns the target T7, FEV (Homo sapiens, UniProt Q99581 1-238).
T7 sequence: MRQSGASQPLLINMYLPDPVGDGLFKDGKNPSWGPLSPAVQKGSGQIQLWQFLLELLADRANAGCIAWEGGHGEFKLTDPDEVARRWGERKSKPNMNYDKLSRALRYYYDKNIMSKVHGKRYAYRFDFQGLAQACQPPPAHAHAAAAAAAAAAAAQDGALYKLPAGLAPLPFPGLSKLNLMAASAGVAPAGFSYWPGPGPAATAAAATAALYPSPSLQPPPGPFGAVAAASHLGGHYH
To be noted: protein: recombinant; tags: N-terminal GST; dsDNA, one strand shown. An outline of the steps: as §1

The target in assay [11] is ETV5 (Homo sapiens, UniProt P41161 1-510). To be noted: protein: recombinant; tags: N-terminal GST; dsDNA, one strand shown. A digest of the protocol:
as §1

Assay [12] has as its target HSF1 (Homo sapiens, UniProt Q00613 1-529). The note with it: protein: recombinant; tags: N-terminal GST; chain copies: 3; dsDNA, one strand shown. A digest of the protocol: as §1
Assay [13] has as its target T8, SPIC (Homo sapiens, UniProt Q8N5J4 1-248).
T8 sequence: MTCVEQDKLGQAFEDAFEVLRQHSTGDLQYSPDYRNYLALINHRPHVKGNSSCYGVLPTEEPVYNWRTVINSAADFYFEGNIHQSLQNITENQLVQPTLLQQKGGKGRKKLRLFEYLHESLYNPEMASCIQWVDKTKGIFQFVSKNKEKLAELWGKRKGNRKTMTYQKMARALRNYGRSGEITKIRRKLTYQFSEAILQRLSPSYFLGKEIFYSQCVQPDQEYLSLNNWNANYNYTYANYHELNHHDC
To be noted: protein: recombinant; tags: N-terminal GST; dsDNA, one strand shown. A digest of the protocol: as §1

For assay [14], the target named is ELF4 (Homo sapiens, UniProt Q99607 1-663). The note with it: protein: recombinant; tags: N-terminal GST; dsDNA, one strand shown. A digest of the protocol: as §1
Sequence of ELF4 (Q99607 whole entry): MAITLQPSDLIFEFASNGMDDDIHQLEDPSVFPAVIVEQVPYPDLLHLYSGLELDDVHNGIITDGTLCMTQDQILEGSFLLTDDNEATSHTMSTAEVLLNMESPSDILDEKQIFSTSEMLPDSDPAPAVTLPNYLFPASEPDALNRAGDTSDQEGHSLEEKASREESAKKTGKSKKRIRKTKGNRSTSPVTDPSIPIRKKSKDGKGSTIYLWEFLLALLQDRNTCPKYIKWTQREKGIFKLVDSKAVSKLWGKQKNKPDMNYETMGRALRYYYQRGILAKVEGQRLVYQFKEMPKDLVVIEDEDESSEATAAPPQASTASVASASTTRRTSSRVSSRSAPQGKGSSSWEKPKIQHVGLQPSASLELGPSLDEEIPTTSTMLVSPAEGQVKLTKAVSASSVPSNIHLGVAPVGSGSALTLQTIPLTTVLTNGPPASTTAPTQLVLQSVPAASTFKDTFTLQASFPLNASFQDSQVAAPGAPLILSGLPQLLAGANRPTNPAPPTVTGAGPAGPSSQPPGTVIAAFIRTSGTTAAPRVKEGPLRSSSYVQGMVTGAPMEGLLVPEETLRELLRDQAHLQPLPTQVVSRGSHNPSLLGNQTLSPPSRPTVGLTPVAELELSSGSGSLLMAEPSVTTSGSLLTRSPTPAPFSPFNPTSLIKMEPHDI
In assay [15] the target is T9, ELK4 (Homo sapiens, UniProt P28324-2 1-405).
T9 sequence: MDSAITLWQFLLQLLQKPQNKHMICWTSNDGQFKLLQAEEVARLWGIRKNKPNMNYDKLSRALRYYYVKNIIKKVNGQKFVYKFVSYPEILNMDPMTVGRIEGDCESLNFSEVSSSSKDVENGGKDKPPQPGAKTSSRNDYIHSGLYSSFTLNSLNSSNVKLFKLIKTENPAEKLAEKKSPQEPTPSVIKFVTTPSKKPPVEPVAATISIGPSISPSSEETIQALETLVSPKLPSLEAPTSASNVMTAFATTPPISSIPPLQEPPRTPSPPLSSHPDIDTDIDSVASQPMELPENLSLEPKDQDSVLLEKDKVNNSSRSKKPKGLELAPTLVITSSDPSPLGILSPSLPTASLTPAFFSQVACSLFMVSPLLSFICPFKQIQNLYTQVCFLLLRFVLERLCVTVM
The note with it: protein: recombinant; tags: N-terminal GST; dsDNA, one strand shown. An outline of the steps: as §1

Assay [16] has as its target T10, ETV2 (Homo sapiens, UniProt O00321 1-342).
T10 sequence: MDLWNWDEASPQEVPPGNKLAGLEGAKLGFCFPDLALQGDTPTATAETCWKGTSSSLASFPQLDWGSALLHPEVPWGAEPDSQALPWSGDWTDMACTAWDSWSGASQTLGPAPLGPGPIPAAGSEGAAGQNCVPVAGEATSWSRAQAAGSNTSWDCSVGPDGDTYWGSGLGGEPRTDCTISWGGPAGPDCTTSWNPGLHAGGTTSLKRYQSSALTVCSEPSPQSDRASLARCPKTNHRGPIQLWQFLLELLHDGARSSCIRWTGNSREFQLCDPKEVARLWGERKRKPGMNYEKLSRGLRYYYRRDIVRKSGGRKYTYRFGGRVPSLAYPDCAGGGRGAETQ
The note with it: protein: recombinant; tags: N-terminal GST; dsDNA, one strand shown. An outline of the steps:
as §1

Assay [17] concerns the target T11, ELF3 (Homo sapiens, UniProt P78545 1-371).
T11 sequence: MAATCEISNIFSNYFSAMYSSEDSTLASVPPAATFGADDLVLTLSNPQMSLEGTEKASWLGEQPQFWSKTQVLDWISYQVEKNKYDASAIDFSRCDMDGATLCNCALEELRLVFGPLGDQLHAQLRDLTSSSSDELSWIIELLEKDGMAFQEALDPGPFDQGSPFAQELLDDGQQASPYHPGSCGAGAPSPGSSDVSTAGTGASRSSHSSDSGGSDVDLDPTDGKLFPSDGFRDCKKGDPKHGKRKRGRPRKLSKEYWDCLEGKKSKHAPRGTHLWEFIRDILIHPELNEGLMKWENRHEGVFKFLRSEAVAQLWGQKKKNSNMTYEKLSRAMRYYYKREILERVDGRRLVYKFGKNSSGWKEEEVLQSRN
To be noted: protein: recombinant; tags: N-terminal GST; dsDNA, one strand shown. A digest of the protocol: as §1

Assay [18] concerns the target CRX (Homo sapiens, UniProt O43186 1-299). To be noted: protein: recombinant; tags: N-terminal GST; dsDNA, one strand shown. An outline of the steps: as §1
The target of assay [19] is ETV1 (Homo sapiens, UniProt P50549 1-477). To be noted: protein: recombinant; tags: N-terminal GST; dsDNA, one strand shown. A digest of the protocol:
as §1

Sequence of ETV5 (P41161 whole entry): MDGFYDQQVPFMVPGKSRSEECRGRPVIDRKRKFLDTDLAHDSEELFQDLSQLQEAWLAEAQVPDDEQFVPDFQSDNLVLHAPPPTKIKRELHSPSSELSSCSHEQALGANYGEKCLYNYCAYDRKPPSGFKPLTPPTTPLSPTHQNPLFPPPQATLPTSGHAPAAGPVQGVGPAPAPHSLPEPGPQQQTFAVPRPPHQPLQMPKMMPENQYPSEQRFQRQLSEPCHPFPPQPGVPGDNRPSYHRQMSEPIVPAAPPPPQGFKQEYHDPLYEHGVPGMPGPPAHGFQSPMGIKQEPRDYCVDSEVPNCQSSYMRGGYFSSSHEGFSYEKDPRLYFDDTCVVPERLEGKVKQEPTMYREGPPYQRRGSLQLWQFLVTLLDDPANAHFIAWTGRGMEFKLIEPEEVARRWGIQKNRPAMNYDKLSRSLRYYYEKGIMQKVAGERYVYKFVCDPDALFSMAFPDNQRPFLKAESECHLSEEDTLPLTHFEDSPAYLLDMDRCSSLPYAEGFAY
Sequence of HSF1 (Q00613 whole entry): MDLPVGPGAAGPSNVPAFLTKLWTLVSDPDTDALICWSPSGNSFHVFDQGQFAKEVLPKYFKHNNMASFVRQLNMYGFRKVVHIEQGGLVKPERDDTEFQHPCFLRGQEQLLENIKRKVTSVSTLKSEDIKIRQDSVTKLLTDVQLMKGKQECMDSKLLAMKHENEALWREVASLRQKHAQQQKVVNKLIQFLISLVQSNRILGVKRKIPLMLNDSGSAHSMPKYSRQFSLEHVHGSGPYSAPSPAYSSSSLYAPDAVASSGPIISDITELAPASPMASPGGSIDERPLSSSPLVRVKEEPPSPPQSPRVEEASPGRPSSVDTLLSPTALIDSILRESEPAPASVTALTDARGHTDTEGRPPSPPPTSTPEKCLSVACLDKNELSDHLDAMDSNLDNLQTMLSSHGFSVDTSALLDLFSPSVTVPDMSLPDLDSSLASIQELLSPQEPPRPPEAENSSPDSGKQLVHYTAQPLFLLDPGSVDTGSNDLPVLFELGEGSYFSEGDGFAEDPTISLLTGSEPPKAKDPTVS
Sequence of SPIB (Q01892 whole entry): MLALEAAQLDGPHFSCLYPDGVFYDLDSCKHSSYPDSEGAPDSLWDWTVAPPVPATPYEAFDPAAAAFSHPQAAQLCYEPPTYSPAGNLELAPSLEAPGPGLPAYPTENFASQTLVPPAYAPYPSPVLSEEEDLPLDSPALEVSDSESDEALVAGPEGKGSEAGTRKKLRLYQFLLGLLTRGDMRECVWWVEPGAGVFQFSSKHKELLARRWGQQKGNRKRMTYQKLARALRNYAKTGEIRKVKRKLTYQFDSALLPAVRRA
Sequence of ELF1 (P32519 whole entry): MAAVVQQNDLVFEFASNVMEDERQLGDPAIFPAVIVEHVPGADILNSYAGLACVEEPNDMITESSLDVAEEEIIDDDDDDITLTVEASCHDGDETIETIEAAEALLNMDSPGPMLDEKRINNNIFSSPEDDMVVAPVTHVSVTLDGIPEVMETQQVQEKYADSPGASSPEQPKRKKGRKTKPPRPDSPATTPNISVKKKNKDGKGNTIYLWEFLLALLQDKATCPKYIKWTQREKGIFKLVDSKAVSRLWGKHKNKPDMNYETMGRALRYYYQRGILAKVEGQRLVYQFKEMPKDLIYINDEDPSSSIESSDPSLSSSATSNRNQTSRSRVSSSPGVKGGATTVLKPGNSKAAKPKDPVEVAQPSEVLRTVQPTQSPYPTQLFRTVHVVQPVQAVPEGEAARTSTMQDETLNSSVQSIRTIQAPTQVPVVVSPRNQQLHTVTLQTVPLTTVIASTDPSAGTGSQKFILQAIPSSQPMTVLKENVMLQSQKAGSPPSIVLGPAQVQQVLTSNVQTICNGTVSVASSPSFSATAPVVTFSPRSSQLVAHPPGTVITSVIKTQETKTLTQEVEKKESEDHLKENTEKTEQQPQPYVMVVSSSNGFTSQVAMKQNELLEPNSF
Sequence of ETV1 (P50549 whole entry): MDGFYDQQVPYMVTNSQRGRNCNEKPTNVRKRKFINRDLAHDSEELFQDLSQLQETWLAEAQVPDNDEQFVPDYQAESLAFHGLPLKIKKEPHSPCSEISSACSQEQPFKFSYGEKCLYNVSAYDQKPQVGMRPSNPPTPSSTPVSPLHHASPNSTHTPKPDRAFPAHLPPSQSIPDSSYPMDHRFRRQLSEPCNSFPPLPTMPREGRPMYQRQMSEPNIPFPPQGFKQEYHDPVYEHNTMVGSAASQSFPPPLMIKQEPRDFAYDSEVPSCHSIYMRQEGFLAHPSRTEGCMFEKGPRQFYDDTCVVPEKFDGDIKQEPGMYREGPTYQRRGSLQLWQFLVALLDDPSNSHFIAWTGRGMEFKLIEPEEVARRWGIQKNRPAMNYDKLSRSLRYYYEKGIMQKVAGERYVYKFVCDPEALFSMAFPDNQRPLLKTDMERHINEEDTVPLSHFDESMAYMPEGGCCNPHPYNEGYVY
Sequence of CRX (O43186 whole entry): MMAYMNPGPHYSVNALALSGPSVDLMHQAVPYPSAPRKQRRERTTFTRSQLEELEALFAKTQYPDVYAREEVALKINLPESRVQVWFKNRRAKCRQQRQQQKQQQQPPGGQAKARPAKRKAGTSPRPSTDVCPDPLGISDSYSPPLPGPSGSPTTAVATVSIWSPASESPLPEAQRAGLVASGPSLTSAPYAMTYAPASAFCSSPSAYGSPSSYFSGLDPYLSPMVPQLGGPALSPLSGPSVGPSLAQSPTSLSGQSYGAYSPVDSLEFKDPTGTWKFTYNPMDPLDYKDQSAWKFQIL

As to ATTTTC, the binding signal was 1.47 fold enrichment (6-mer frequency, TF over GST control) in assay [1]; 1.35 fold enrichment (6-mer frequency, TF over GST control) in assay [2]; 1.46 fold enrichment (6-mer frequency, TF over GST control) in assay [3]; 1.46 fold enrichment (6-mer frequency, TF over GST control) in [4]; 1.31 fold enrichment (6-mer frequency, TF over GST control) in [5]; 1.49 fold enrichment (6-mer frequency, TF over GST control) in assay [6]. Moreover, the binding signal in [7] is 1.56 fold enrichment (6-mer frequency, TF over GST control); in assay [8], 1.41 fold enrichment (6-mer frequency, TF over GST control); in assay [9], 1.31 fold enrichment (6-mer frequency, TF over GST control); in [10], 1.35 fold enrichment (6-mer frequency, TF over GST control); in assay [11], 1.44 fold enrichment (6-mer frequency, TF over GST control); in assay [12] it was 2.04 fold enrichment (6-mer frequency, TF over GST control). Further, the binding signal in [13] is 1.44 fold enrichment (6-mer frequency, TF over GST control); in [14] it was 1.64 fold enrichment (6-mer frequency, TF over GST control); in assay [15], 1.5 fold enrichment (6-mer frequency, TF over GST control); in assay [16], 1.63 fold enrichment (6-mer frequency, TF over GST control); in assay [17], 1.48 fold enrichment (6-mer frequency, TF over GST control); in assay [18], 1.67 fold enrichment (6-mer frequency, TF over GST control). In assay [19], the binding signal is 1.4 fold enrichment (6-mer frequency, TF over GST control).
